# Sampled rows, rich in hits. Any-hit rate of the full collection: about 4.6%.
# hgDAF-12 ag: H. glycines DAF-12 receptor agonists, primary screen, cell-based, luminescence, HEK293, GAL4 fusion, UAS-luciferase. AID 687014, 2013. HEK293 GAL4-hgDAF12 UAS-luciferase reporter, agonist luminescence; normalized to butyrate control. Nuclear hormone receptor DAF-12 (Heterodera glycines), GAL4 fusion. hit rate 1.8% among 370,000. activation, % at 6.8 µM;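 active means activation above a cutoff set at the mean of all screened compounds plus 3 SD, cut at about 10% in these data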;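 further: 0% = DMSO wells and 100% = sodium butyrate wells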
# DAX1 inh-1: DAX1 (NR0B1) inhibitors, primary screen, cell-based, HEK293, Gal4-DAX1, luciferase luminescence. Nuclear receptor subfamily 0 group B member 1 (Homo sapiens), P51843. HEK293 Gal4-DAX1 luciferase reporter. inhibition, % at 6.75 µM. hit rate 0.99% among 340,000;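 active means inhibition above the mean over all tested compounds plus 3 SD, cut at about 4.2% in these data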;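 further: 0% = DAX1-transfected cells with DMSO and 100% = empty-vector control cells with DMSO; inhibition shows as a rise in luminescence from relieved DAX1 repression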
# ssDAF-12 act: S. stercoralis DAF-12 nuclear receptor activators, primary screen, cell-based, luminescence, HEK293, GRIP1 co-expression, lit1-tk-luc. HEK293 ssDAF-12/GRIP1 lit1-tk-luc reporter; % of 3 µM dafachronic acid response. hit rate 1% among 370,000. activation, % at 6.8 µM;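 active means activation above the mean over all tested compounds plus 3 SD, cut at about 0.9% in these data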;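 further: 0% = DMSO-only wells and 100% = 3 µM delta7-dafachronic acid wells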
# hcDAF-12 act: H. contortus DAF-12 nuclear receptor activators, primary screen, cell-based, luminescence, HEK293, lit1-tk-luc reporter | HEK293 hcDAF-12 lit1-tk-luc reporter; 0% DMSO, 100% Δ7-dafachronic acid | hit rate 1.4% among 370,000 | activation, % at 6.8 µM;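 active means activation above the mean of all tested compounds plus 3 SD, cut at about 5.5% in these data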;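 further: 100% = response to 3 µM Δ7-dafachronic acid high control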
# Wee1 stabilizer: Wee1 degradation inhibitors, primary screen, cell-based, HeLa, Wee1K328M-luciferase, luminescence; AID 1321, 2008; HeLa Luc-Wee1K328M stability; 100% = proteasome inhibitor MG132 effect; hit rate 1.2% among 220,000; Wee1-like protein kinase (Homo sapiens), P30291; reporter increase, % at 5 µM;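 active means activation above the mean of all tested compounds plus 3 SD, set per screening run, cut at about 8.8% in these data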;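 further: cells exposed to compound for 20 h before luminescence read; 0% = DMSO alone and 100% = MG132 at 30 µM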
# DAX1 inh-2: DAX1 (NR0B1) inhibitors on StAR promoter, primary screen, cell-based, luminescence, SF-1 (NR5A1), full-length DAX-1 | HEK293T StAR-luciferase reporter, SF-1/DAX-1 repression relief | inhibition, % at 6.8 µM | hit rate 1.1% among 370,000;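 active means inhibition above the mean over all tested compounds plus 3 SD, cut at about 3.6% in these data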;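 further: 0% = DAX-1 cells with DMSO and 100% = cells lacking DAX-1 with DMSO; higher inhibition means more luminescence from relief of DAX-1 repression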
# DAX1 conf: DAX1 (NR0B1) inhibitors relieving SF-1 repression, confirmation, cell-based, luminescence, HEK293T, full-length DAX-1, SF-1 activated StAR promoter. shares compounds with DAX1 inh-2. HEK293T StAR-promoter luciferase reporter, SF-1/DAX-1 repression. inhibition, % at 6.8 µM. hit rate 87% among 2,400;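 active means inhibition above the average of every tested compound plus 3 SD, cut at about 3.8% in these data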;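 further: 0% = DAX-1 cells with DMSO and 100% = no DAX-1 control cells with DMSO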
# Target sequence (P51843 whole entry, looked up): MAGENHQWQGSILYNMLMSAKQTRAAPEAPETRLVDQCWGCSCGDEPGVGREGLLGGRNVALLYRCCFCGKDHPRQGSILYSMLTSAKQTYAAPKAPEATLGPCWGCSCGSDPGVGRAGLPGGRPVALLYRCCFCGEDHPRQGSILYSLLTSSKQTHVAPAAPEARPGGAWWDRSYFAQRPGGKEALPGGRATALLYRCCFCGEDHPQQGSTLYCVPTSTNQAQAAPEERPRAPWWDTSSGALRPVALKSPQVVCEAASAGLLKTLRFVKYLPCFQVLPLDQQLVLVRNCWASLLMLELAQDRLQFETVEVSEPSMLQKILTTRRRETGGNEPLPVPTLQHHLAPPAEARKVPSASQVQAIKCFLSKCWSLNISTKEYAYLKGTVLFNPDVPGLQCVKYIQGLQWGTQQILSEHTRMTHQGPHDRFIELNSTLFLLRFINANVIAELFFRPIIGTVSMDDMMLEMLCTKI
# SF1 mutant ctr: StAR reporter signal changes without DAX1, counter-screen for DAX1 inhibitor project, cell-based, luminescence, AF-2 mutant SF-1, transactivation; inhibition, % at 6.8 µM; hit rate 78% among 2,400; HEK293 StAR-luciferase, SF-1 AF2 mutant; shares compounds with DAX1 inh-2;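 active means inhibition above the mean of all tested compounds plus 3 SD, cut at about 3% in these data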;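 further: 0% = DAX-1 transfected cells with DMSO and 100% = cells without DAX-1 with DMSO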
# LXR ag: LXR agonists, Gal4 luciferase reporter, confirmation, counter-screen for hcDAF-12 agonist project, cell-based, luminescence, HEK293, H. contortus campaign; shares compounds with hcDAF-12 act; HEK293 Gal4-LXR tk-luc reporter, 24 h; normalized: DMSO 0%, positive control 100%; activation, % at 6.8 µM; 3,400 tested, under 10 active;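 active means mean percent activation of the reporter above a cutoff set as the average over tested compounds plus their standard deviation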
# hcDAF12 conf: H. contortus DAF-12 receptor agonists, confirmation, cell-based, luminescence, HEK293, lit1-tk-luc, triplicate; AID 743032, 2013; activation, % at 6.8 µM; hit rate 61% among 3,400; shares compounds with hcDAF-12 act; HEK293 hcDAF-12 lit1-tk-luc reporter; % of Δ7-dafachronic acid response;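 active means mean activation across triplicate tests above the threshold derived from the earlier primary screen, cut at about 5.5% in these data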;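 further: 0% = DMSO only wells and 100% = 3 µM Δ7-dafachronic acid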
# hgDAF12 ag: H. glycines DAF-12 receptor agonists, confirmation, cell-based, luminescence, HEK293, GAL4-LBD fusion. shares compounds with hgDAF-12 ag. HEK293 GAL4-hgDAF12 luciferase reporter, agonist mode; percent of butyrate response. activation, % at 6.8 µM. hit rate 80% among 3,300;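 active means mean activation over triplicate wells above the hit cutoff derived from the earlier primary screen, cut at about 11% in these data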;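 further: 0% = DMSO low control and 100% = 2 mM sodium butyrate high control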
# LXRb DAF12 ctr: LXR agonists, Gal4 luciferase reporter, confirmation, counter-screen for hgDAF-12 agonist project, cell-based, luminescence, HEK293, H. glycines campaign. 3,300 tested, under 10 active. shares compounds with hgDAF-12 ag. 24 h. activation, % at 6.8 µM;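 active means mean activation of the triplicate above a set limit carried over from the primary screen, none filed active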
# * = called active by the depositor; / = no result given.
SMILES,hgDAF-12 ag,DAX1 inh-1,ssDAF-12 act,hcDAF-12 act,Wee1 stabilizer,DAX1 inh-2,DAX1 conf,SF1 mutant ctr,hgDAF12 ag,LXRb DAF12 ctr,others
N#C/C(=C/c1ccco1)c1nc2ccccc2s1,16*,2,4.0*,20*,3,4.8*,12*,7.7*,22*,1,LXR ag=1;hcDAF12 conf=14*
O=C(/C=C/c1ccccc1)CC(=O)c1ccccc1O,17*,4.4*,0,5,-2,4.5*,3,4.0*,6,0,
COc1ccc(C(C(=O)N(C)C2CCCC2)N(Cc2ccc(F)cc2)C(=O)c2csc3ccc(Cl)cc23)cc1OC (configuration not stated),-1,/,-2,-4,/,-1,/,/,/,/,
O=C(Cn1ccc([N+](=O)[O-])n1)N1CCCCCC1,4,0,-1,-1,-3,-1,/,/,/,/,
CC(C)[C@H](NC(=O)[C@@H]1Cc2ccccc2CN1)C(=O)Nc1ccc2c(c1)OCO2,3,1,0,-1,/,1,/,/,/,/,
COc1nc(C)ccc1-c1noc(-c2ccco2)n1,15*,0,1,7.8*,5,5.0*,12*,5.4*,15*,1,LXR ag=2;hcDAF12 conf=6.6*
S=C(NCCc1ccccc1)N1CCN(C(=S)NCCc2ccccc2)CC1,0,-1,-1,-1,/,1,/,/,/,/,
O=C1C=C(c2ccc(C(=O)O)cc2)C[C@@H](c2ccc3c(c2)OCO3)C1,3,2,0,1,/,0,/,/,/,/,
Cc1ccc2nc(-c3cccc(Br)c3)c(Cc3ccsc3)n2c1,15*,/,-1,3,/,4.5*,3,1,5,0,
CNC(=S)Nc1ccc(-c2nc3ccc(C)cc3s2)cc1,18*,1,1.8*,7.3*,5,5.9*,12*,6.2*,24*,1,LXR ag=2;hcDAF12 conf=8.9*
CCc1nc(NCc2ccccn2)c2oc3ccccc3c2n1,-3,-3,-2,-4,/,-2,/,/,/,/,
Cc1ccc(-c2cc(-c3ccccc3Cl)[nH]n2)c(O)c1,20*,6.8*,1.4*,10*,3,6.0*,14*,8.0*,21*,1,LXR ag=1;hcDAF12 conf=11*
COCCCNC(=O)C[C@@H]1C[C@@]2(C(=O)OC)CCCCC=C2N(Cc2ccc3c(c2)OCO3)C1=O,0,/,-1,-1,/,2,/,/,/,/,
CNCC(O)COc1ccccc1 (configuration not stated),0,1,-1,0,-1,0,/,/,/,/,
O=C(Nc1ccccc1)c1ccc(-c2ccccc2)s1,14*,4,1,2,0,5.4*,12*,8.5*,17*,0,
Cc1cc(C(=O)CSc2nncs2)c(C)n1Cc1ccco1,16*,-2,0,5,3,4.8*,9.8*,5.3*,13*,1,
CCOC(=O)N1CCN(C(=O)COC(=O)c2ccc(Cl)nc2)CC1,-3,1,0,-1,/,0,/,/,/,/,
COc1cccc(C(=O)Nc2nnc(-c3ccccc3)s2)c1OC,19*,1,0,7.0*,/,5.5*,7.6*,4.0*,14*,1,LXR ag=1;hcDAF12 conf=4
COc1ccc2c(c1OC)C(=O)OC2Nc1nc(-c2ccc(-c3ccccc3)cc2)cs1 (configuration not stated),21*,3,0.9*,9.1*,6,5.1*,10*,6.5*,14*,1,LXR ag=1;hcDAF12 conf=3
CCCCN1CCC(=O)C(C(=O)OCC)=C1C(=O)OCC,-2,-2,-1,1,/,0,/,/,/,/,
COc1ccc(/C=C/C(=O)NC(=S)NNC(=O)c2cnccn2)cc1,-2,2,-1,-2,-1,0,/,/,/,/,
Cc1ccc(C(=O)N2CCN(c3ccc(NC(=O)c4cccnc4Cl)cc3)CC2)cc1,-1,-2,-1,-3,/,-1,/,/,/,/,
COc1ccccc1C(=O)NC(CCSC)C(=O)OCC(=O)N1CCN(S(=O)(=O)c2ccc(C)cc2)CC1 (configuration not stated),2,-1,-1,-1,/,1,/,/,/,/,
CCN(Cc1ccc2c(c1)OCCO2)C(=O)CN1C(=O)NC2(CCCCC2)C1=O,-2,1,-1,-1,/,-1,/,/,/,/,
Cc1ccsc1/C=N/NC(=O)Nc1ccccc1,17*,5.2*,1.1*,4,-1,5.8*,11*,6.9*,17*,1,
